Source: PubChem
Shown are actives, neighbours in structure and some others; about 3.7% of the full set was active somewhere.
TGFb inhibitor – qHTS for Inhibitors of TGF-b. actives 1.2% (n = 410,000). AID 588855, 2011. HepG2 CAGA-GFP TGF-b/SMAD3 reporter, GFP fluorescence, 18 h; TGF-beta stimulated, 500 pg/mL final. Potency, µM (titrated, usually from 46.1 µM), actives largely listed as inhibitors; also: nearly all actives have a fitted effect of over 65% in size
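HEPG2 CAGA-GFP, 1000 cells/well; 2 h settle, 37 C; cpd via pin tool; TGF-b 500 pg/mL final; 18 h, 37 C; GFP imaging ex488/em500-530; %Activity normalised to -TGF-b and +DMSO controls; CRC fit, curve class.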
ATXN2 expr inh – Primary qHTS for Inhibitors of ATXN expression | actives 0.72% (n = 360,000) | AID 1745845, 2022 | HEK-293 ATXN2-luciferase reporter, luminescence, 24 h | Potency, µM (titrated, usually from 57 µM), most hits filed as inhibitors; also: nearly all actives have a fitted effect of over 55% in size
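ATXN2-luciferase reporter cells (luciferase flanked by upstream and downstream ATXN2 gene portions) were treated 24 h at 37 °C with compounds at up to 57 uM. SteadyGlo luminescence gave expression; GF-AFC fluorescence gave viability.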
ATXN viability – Viability Counterscreen for Primary qHTS for Inhibitors of ATXN expression | S2 cells (HEK-293 line with an ATXN2-luciferase reporter) viability, CellTiter-Fluor protease fluorescence, 24 h | Potency, µM (series often up to 56.7 µM), hits mostly cytotoxic | actives 0.49% (n = 400,000); also: nearly all actives have a fitted effect of over 40% in size
GLP1R inv ag – qHTS of GLP-1 Receptor Inverse Agonists (Inhibition Mode); actives 1.6% (n = 410,000); Glucagon-like peptide 1 receptor (Homo sapiens), P43220; Potency, µM (top dose mostly 38.3 µM), actives largely listed as inhibitors; HEK293 GLP-1R CRE-luciferase, luminescence, 24 h; GLP-1R form is constitutively active; also: nearly all actives have a fitted effect of over 55% in size
Target sequence (P43220 whole entry, looked up): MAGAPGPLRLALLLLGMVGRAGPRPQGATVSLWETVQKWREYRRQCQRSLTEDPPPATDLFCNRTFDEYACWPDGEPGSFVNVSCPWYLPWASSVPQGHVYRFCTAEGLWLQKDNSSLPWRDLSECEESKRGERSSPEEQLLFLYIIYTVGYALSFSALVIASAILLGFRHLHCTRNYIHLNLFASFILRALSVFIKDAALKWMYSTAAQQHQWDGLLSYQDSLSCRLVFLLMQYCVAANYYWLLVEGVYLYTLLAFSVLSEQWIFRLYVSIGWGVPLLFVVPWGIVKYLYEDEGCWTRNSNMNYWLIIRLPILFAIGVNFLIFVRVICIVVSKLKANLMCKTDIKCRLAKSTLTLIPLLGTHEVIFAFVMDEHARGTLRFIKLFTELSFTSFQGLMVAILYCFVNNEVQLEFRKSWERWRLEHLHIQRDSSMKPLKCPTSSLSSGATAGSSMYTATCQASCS
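Inverse agonism was detected as reduced cAMP-driven luciferase luminescence after 24 h compound treatment. The cells were HEK293 clones expressing constitutively active human GLP-1R with the reporter. Reporter-only and GPR119 cell lines served as counterscreen controls.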
HepG2 tox-1 – qHTS for Inhibitors of TGF-b: Cytotox Counterscreen. Potency, µM (series often up to 46.1 µM), usual class: cytotoxic. HepG2 CAGA-GFP viability, ATP luminescence, 18 h. AID 588856, 2011. actives 0.76% (n = 410,000)
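HepG2 CAGA-GFP cells (1000/well, DMEM with 1% FBS) received compound, then TGF-beta at 500 pg/mL final, and were incubated 18 hours at 37 degrees C. Viability was read by CellTiter-Glo luminescence. Media-only wells were set as complete cell-killing and DMSO as no toxicity.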
GLP1R ag – qHTS of GLP-1 Receptor Agonists. Potency, µM (top dose mostly 45.6 µM), most hits filed as activators. HEK293 GLP-1R CRE-luciferase, luminescence, 4-6 h; cells express a hypersensitive GLP-1R form. Glucagon-like peptide 1 receptor (Homo sapiens), P43220. actives 0.007% (n = 380,000)
TGFb CAGA inh – qHTS for Inhibitors of TGF-b: Confirmation of Cherry Picks; shares compounds with TGFb inhibitor; HepG2 CAGA-GFP TGF-b reporter, GFP fluorescence, 18 h; cells stimulated with TGF-beta, 500 pg/mL; Potency, µM (doses to about 46.1 µM), hits mostly inhibitors; actives 63% (n = 1,600); AID 720534, 2013; also: nearly all actives have a fitted effect of over 65% in size
HepG2 tox-2 – qHTS for Inhibitors of TGF-b: Cytotox Counterscreen for Cherry Picks. shares compounds with TGFb inhibitor. HepG2 CAGA-GFP viability, ATP luminescence, 18 h; cells stimulated with TGF-beta, 500 pg/mL. Potency, µM (top dose mostly 46.1 µM), usual class: inhibitors. actives 27% (n = 1,600); also: nearly all actives have a fitted effect of over 70% in size
CCL64 TGFb inh – qHTS for Inhibitors of TGF-b: CCL64 Cells Orthogonal Assay for Cherry Picks. CCL64 CAGA-GFP reporter, TGF-b stimulated, GFP fluorescence, 18 h. AID 720536, 2013. actives 41% (n = 1,600). shares compounds with TGFb inhibitor. Potency, µM (highest dose often 46.1 µM), usual class: inhibitors; also: nearly all actives have a fitted effect of over 65% in size
COP TGFb inh – qHTS for Inhibitors of TGF-b: Hit Validation in HepG2 Cells using COP promoter; Potency, µM (top dose mostly 46.1 µM), actives largely listed as inhibitors; AID 720537, 2013; shares compounds with TGFb inhibitor; HepG2 COP-GFP TGF-b reporter, GFP fluorescence, 18 h; cells stimulated by added recombinant TGF-beta; actives 3% (n = 1,600); also: nearly all actives have a fitted effect of over 70% in size
Each line names hits and unclear results; the compound was inactive in the other large screens (follow-up assays come after a bar, where shown). Calls follow the shape of the dose curve; as a rule, active = well fitted curve in the direction sought with a large enough effect; inconclusive = small, poorly fitted or top-dose-only effect, or another doubt; inactive = no such curve, though single readings can be large; an effect the other way counts as inactive or inconclusive.

CCOC(=O)CSc1nc2ccc(NC(=O)COc3ccc(F)cc3)cc2s1	none (no result: GLP1R ag)
Cc1cc(/C=C/c2ccnc3ccccc23)ccc1N	TGFb inhibitor inconclusive (no result: ATXN2 expr inh, ATXN viability, GLP1R inv ag, GLP1R ag)
Cc1cc(-c2ncc(CC(=O)Nc3ccc(-c4cnccn4)cn3)cc2C)ccn1	none (no result: TGFb inhibitor, ATXN viability, GLP1R inv ag, HepG2 tox-1, GLP1R ag)
COc1ccc(NC(=O)c2oc3ccccc3c2NC(=O)C2CCCCC2)c(OC)c1	none
Cc1ccc(S(=O)(=O)Nc2ccc3c(c2)C(=O)N([C@H](C)CO)C[C@H](C)[C@@H](CN(C)Cc2ccc(-c4ccccc4)cc2)O3)cc1	TGFb inhibitor 10µM, ATXN viability inconclusive, GLP1R inv ag inconclusive | TGFb CAGA inh 9.2µM | HepG2 tox-2 inconclusive | CCL64 TGFb inh 21µM | COP TGFb inh inactive
CC(C)(C)c1nnc(NC(=O)CCS(=O)(=O)c2ccccc2)s1	TGFb inhibitor 7.1µM, ATXN viability inconclusive | TGFb CAGA inh 3.7µM | HepG2 tox-2 inactive | CCL64 TGFb inh inconclusive | COP TGFb inh inactive
O=C(c1ccco1)N1CCN(c2ncnc3scc(-c4ccc(F)cc4)c23)CC1	TGFb inhibitor 18µM | TGFb CAGA inh 16µM | HepG2 tox-2 inactive | CCL64 TGFb inh inactive | COP TGFb inh inactive
CCN(CC)C(=O)[C@H]1CC(CC(=O)NCc2cccc(C(F)(F)F)c2)C(=O)N2CCc3c([nH]c4ccccc34)[C@]12C (stereo partly drawn)	TGFb inhibitor 13µM, ATXN2 expr inh inconclusive, GLP1R inv ag inconclusive (no result: ATXN viability) | TGFb CAGA inh 21µM | HepG2 tox-2 inconclusive | CCL64 TGFb inh 15µM | COP TGFb inh inactive
COc1ccc(C(=O)/C=C/C(=O)N(Cc2ccc(F)cc2)C(C(=O)NC2CCCCC2)c2ccncc2)c(O)c1 (stereo not drawn)	TGFb inhibitor 10µM, ATXN viability inconclusive, GLP1R inv ag inconclusive | TGFb CAGA inh inconclusive | HepG2 tox-2 inactive | CCL64 TGFb inh 13µM | COP TGFb inh inactive
O=C(CSc1cccc[n+]1[O-])Nc1ccccc1Oc1ccccc1	TGFb inhibitor inconclusive, GLP1R inv ag inconclusive | TGFb CAGA inh inactive | HepG2 tox-2 inactive | CCL64 TGFb inh inactive | COP TGFb inh inactive
COc1ccc(CNC(=O)N2CCc3nc(Nc4cc(OC)c(OC)c(OC)c4)ncc3C2)cc1	none
CCC(=O)Nc1cccc(C(=O)/C=C/c2cc(Br)ccc2OC)c1	TGFb inhibitor 3.5µM, ATXN2 expr inh 16µM, ATXN viability 18µM, GLP1R inv ag inconclusive, HepG2 tox-1 11µM | TGFb CAGA inh 3.7µM | HepG2 tox-2 7.3µM | CCL64 TGFb inh 3.7µM | COP TGFb inh inconclusive
C#CCN(C[C@@H]1[C@@H](OC(=O)NC2CC2)[C@@H](OC(=O)NC2CC2)Cn2c(=O)n(CCCCCC)c(=O)n21)S(=O)(=O)c1ccc(C)cc1	ATXN viability inconclusive, GLP1R inv ag inconclusive
